# Records with an inconclusive call do not appear. Where a call stands in place of a potency, no number is given. Some compounds were tested as several samples or in several runs, with calls that do not always agree. Activity calls are given as the source filed them. Unless noted, the call rests on the fitted dose curve; in most records, active means well fitted curve in the direction sought with a large enough effect in the repeat runs; inconclusive means weak or mixed curves; inactive means no such curve, though single readings can be large; an effect the other way counts as inactive or inconclusive.
# Experiments:
# [1] = qHTS assay to identify small molecule antagonists of the androgen receptor (AR) signaling pathway using the MDA cell line in the presence of 0.5 nM R1881 - cell viability counter screen (AID 1259242); further: nearly all actives have a fitted effect of over 45% in size; further: potency means the concentration at half of the fitted maximal effect
# In short: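 Cytotoxicity toward MDA-kb2 cells is measured by CellTiter-Fluor live-cell protease fluorescence after 16 hr compound exposure at 37C in the presence of 0.5 nM R1881 stimulator.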
# [2] = target: Estrogen receptor (Homo sapiens) (UniProt P03372); assay: qHTS assay to identify small molecule antagonists of the estrogen receptor alpha (ER-alpha) signaling pathway using the BG1 cell line in the presence of 0.1 nM 17-beta-estradiol (AID 1259244); further: nearly all actives have a fitted effect of over 50% in size; further: potency means the concentration at half of the fitted maximal effect
# Estrogen receptor (Homo sapiens), sequence (P03372 whole entry, looked up): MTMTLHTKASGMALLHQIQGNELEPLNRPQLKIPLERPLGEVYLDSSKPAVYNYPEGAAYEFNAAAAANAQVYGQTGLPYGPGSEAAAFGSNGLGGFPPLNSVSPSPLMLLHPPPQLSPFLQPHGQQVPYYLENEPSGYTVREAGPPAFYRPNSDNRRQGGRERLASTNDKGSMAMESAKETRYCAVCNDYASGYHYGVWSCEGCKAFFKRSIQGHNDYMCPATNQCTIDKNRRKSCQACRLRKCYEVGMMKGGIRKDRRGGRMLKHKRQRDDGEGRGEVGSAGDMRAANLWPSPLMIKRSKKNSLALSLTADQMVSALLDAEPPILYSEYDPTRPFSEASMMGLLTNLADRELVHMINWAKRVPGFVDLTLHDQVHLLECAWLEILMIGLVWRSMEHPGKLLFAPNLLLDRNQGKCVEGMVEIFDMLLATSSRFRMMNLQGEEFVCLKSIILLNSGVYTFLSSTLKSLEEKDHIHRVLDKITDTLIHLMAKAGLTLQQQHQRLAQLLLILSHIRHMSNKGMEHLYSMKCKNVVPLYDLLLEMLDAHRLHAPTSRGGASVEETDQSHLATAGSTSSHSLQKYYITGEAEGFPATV
# In short: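 After 5 days in hormone-depleted medium (charcoal-stripped serum, no phenol red), VM7Luc4E2 cells were seeded, incubated 24 h, then co-treated with compound and 0.1 nM (final) estradiol for 22 h before luminescence detection.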
# [3] = qHTS assay to identify small molecule HDAC inhibitors (AID 1259364); further: nearly all actives have a fitted effect of over 45% in size; further: potency means the concentration at half of the fitted maximal effect; on activity change, negative = inhibition: top concentration of the series differs between compounds
# In short: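 Homogeneous cell-based luminescent assay of endogenous class I/II HDAC activity; HCT-116 cells, 2 h compound exposure, 30 min HDAC-Glo development at RT.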
# [4] = qHTS assay to identify small molecule agonists of the sonic hedgehog signaling (Shh) pathway - cell viability counter screen (AID 1259366); further: nearly all actives have a fitted effect of over 50% in size; further: potency means the concentration at half of the fitted maximal effect
# In short: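 NIH/3T3-derived 3T3 Gli1-Luc cells (stable Gli1-responsive firefly luciferase reporter) were seeded, rested 4 hr at 37 C/5% CO2, then exposed to compounds in DMSO for 24 hr; viability was read by CellTiter-Fluor fluorescence in the same wells.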
# [5] = qHTS assay to identify small molecule agonists of the sonic hedgehog signaling (Shh) pathway (AID 1259368; calls by dose curve; further: series mostly up to about 92 µM; nearly all actives have a fitted effect of over 15% in size)
# In short: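 Steps: seed 3T3 Gli1-Luc cells, incubate 4 hr at 37 C, pin-transfer compounds in DMSO alongside a positive control, incubate 24 hr, add luciferase detection reagent, wait 30 min at room temperature, read luminescence.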
# [6] = qHTS assay to identify small molecule antagonists of the sonic hedgehog signaling (Shh) pathway (AID 1259369; calls by dose curve; further: nearly all actives have a fitted effect of over 45% in size; further: potency means the concentration at half of the fitted maximal effect)
# In short: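 Inhibition of Shh signalling is measured as reduced Gli1-response-element firefly luciferase output in an NIH/3T3-derived stable reporter clone stimulated with conditioned medium for 24hr.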
# [7] = target: Estrogen receptor beta (Homo sapiens) (UniProt Q92731); assay: qHTS assay to identify small molecule agonists of the estrogen receptor beta (ER-beta) signaling pathway (AID 1259377; active means well fitted activation curve with a large enough effect in the signal ratio in the repeat runs, not every such curve was filed as active; the % refers to the signal ratio; further: potency means the concentration at half of the fitted maximal effect)
# Estrogen receptor beta (Homo sapiens), sequence (Q92731 whole entry, looked up): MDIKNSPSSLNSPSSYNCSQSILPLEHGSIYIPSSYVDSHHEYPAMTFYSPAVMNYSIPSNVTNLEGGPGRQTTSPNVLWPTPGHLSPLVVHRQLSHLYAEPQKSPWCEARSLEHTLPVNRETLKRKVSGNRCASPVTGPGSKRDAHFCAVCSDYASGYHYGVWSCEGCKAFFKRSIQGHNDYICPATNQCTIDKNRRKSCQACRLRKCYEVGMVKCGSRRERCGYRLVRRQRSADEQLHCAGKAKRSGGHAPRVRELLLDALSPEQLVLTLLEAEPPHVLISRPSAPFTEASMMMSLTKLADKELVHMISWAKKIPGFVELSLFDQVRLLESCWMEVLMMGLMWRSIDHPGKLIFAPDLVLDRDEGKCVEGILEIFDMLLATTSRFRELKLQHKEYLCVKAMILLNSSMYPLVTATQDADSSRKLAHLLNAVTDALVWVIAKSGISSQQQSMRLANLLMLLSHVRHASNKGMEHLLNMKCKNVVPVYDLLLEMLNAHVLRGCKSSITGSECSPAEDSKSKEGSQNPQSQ
# In short: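 ER-beta-UAS-bla HEK293T (GripTite) cells carrying a UAS-driven beta-lactamase reporter, in medium with 2% charcoal-stripped FBS, were exposed to compounds for 16 hr at 37C; LiveBLAzer B/G FRET substrate was then added and fluorescence read after 2 hours at room temperature.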
# [8] = target: Estrogen receptor beta (Homo sapiens) (UniProt Q92731); assay: qHTS assay to identify small molecule antagonists of the estrogen receptor beta (ER-beta) signaling pathway (AID 1259378; active means well fitted inhibition curve with a large enough effect in the signal ratio in the repeat runs, not every such curve was filed as active; the % refers to the signal ratio; further: potency means the concentration at half of the fitted maximal effect)
# In short: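 Antagonist mode: compounds added to beta-lactamase reporter HEK293T ER-beta-UAS cells stimulated with E2 (1nM final), 16 hr at 37C. LiveBLAzer B/G FRET substrate, 2 hours room temperature, fluorescence read-out.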
# [9] = qHTS assay to identify small molecule agonists of the androgen receptor (AR) signaling pathway in the presence of an antagonist - cell viability counter screen (AID 1259379); further: nearly all actives have a fitted effect of over 25% in size; further: potency means the concentration at half of the fitted maximal effect
# In short: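 Fluorescence from CellTiter-Fluor, added after 15 hr and read 1 hr later, gave cell viability. Cells were MDA-kb2 exposed to compounds (15 concentrations) in the presence of 3.0uM nilutamide at 37C, 0% CO2.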
# [10] = qHTS assay to identify small molecule agonists of the estrogen receptor beta (ER-beta) signaling pathway - cell viability counter screen (AID 1259380); further: nearly all actives have a fitted effect of over 30% in size; further: potency means the concentration at half of the fitted maximal effect
# In short: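 Same-well viability counter screen. Cells: ER-beta-UAS-bla HEK293T, plated 6 hr before compound, in 2% charcoal-stripped FBS. Compound exposure 16 hr, 37C; viability by CellTiter-Glo luminescence after 30 min at room temperature.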
# [11] = qHTS assay to identify small molecule antagonists of the estrogen receptor beta (ER-beta) signaling pathway - cell viability counter screen (AID 1259382); further: nearly all actives have a fitted effect of over 55% in size; further: potency means the concentration at half of the fitted maximal effect
# In short: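 Following a 6 hr plating period, HEK293T cells carrying a UAS-driven beta-lactamase reporter under ER-beta control received compounds and 1nM E2 (final). After 16 hr at 37C and 2 hr substrate loading, CellTiter-Glo luminescence indicated viability.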
# [12] = target: Estrogen receptor (Homo sapiens) (UniProt P03372); assay: qHTS assay to identify small molecule agonists of the estrogen receptor alpha (ER-alpha) signaling pathway in the presence of an antagonist (AID 1259383; calls by dose curve; further: nearly all actives have a fitted effect of over 15% in size; further: potency means the concentration at half of the fitted maximal effect; on activation: top concentration of the series differs between compounds)
# In short: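 Cells are hormone-deprived for 5 days (charcoal-stripped FBS, no phenol red), plated for 24hr, spiked with 10.0nM ICI-182,780, then dosed at 15 concentrations. After 22hr at 37C, ONE-Glo luminescence reports ERE-luciferase activity.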
# [13] = qHTS assay to identify small molecule agonists or antagonists of the thyroid stimulating hormone receptor (TSHR) signaling pathway - wild type cell line counter screen (AID 1259384; calls by dose curve)
# In short: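 Counter screen in untransfected Hek293: compounds (15-point titration, triplicate) plus phosphodiesterase inhibitor Ro20-1724 added after 18 h plating; 30 min RT. Intracellular cAMP via competitive d2/cryptate immunoassay, 1 h incubation.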
# [14] = target: Thyrotropin receptor (Homo sapiens) (UniProt P16473); assay: qHTS assay to identify small molecule antagonists of the thyroid stimulating hormone receptor (TSHR) signaling pathway (AID 1259385; calls by dose curve; further: nearly all actives have a fitted effect of over 20% in size; further: potency means the concentration at half of the fitted maximal effect)
# Thyrotropin receptor (Homo sapiens), sequence (P16473 whole entry, looked up): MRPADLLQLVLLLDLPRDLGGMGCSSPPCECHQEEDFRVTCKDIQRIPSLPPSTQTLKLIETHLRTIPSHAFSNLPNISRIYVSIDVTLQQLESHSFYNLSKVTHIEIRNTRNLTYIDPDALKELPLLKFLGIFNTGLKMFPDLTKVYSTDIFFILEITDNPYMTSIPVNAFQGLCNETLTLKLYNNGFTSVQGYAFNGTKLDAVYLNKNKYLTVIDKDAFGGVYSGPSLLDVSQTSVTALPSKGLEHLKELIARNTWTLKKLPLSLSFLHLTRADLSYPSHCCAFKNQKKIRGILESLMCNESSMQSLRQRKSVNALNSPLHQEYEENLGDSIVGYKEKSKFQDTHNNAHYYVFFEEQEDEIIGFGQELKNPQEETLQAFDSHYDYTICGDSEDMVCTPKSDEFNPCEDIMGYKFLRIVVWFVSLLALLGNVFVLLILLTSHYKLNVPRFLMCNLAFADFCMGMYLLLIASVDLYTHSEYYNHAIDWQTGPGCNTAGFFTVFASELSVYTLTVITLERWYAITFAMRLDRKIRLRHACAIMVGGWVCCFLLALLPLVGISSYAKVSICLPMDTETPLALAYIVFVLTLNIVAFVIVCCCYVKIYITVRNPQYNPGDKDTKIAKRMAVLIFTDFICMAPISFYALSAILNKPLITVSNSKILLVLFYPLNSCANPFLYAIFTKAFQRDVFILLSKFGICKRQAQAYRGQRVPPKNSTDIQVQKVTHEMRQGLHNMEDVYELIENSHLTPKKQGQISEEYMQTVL
# In short: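 Antagonist mode: compound-treated TSHR-expressing HEK293 cells were stimulated with 1.5 ng/mL TSH (final) in presence of Ro20-1724 for 30 min at RT. HTRF cAMP detection after 1 h; each compound tested at 15 concentrations, triplicate.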
# [15] = qHTS assay to identify small molecule agonists of the estrogen receptor alpha (ER-alpha) signaling pathway in the presence of an antagonist - cell viability counter screen (AID 1259386);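 further: series mostly up to about 92 µM; cells exposed to compounds for 22 h at 37 °C before the viability read; nearly all actives have a fitted effect of over 30% in size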
# In short: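 Cells are starved of estrogens for 5 days in charcoal-stripped serum, seeded for 24hr and co-treated with ICI-182,780 (10.0nM final) and test compounds. After 22hr at 37C, viability is read as CellTiter-Fluor fluorescence.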
# [16] = target: Androgen receptor (Homo sapiens) (UniProt P10275); assay: qHTS assay to identify small molecule antagonists of the androgen receptor (AR) signaling pathway using the MDA cell line in the presence of 0.5 nM R1881 (AID 1259243); further: nearly all actives have a fitted effect of over 50% in size
# Androgen receptor (Homo sapiens), sequence (P10275 whole entry, looked up): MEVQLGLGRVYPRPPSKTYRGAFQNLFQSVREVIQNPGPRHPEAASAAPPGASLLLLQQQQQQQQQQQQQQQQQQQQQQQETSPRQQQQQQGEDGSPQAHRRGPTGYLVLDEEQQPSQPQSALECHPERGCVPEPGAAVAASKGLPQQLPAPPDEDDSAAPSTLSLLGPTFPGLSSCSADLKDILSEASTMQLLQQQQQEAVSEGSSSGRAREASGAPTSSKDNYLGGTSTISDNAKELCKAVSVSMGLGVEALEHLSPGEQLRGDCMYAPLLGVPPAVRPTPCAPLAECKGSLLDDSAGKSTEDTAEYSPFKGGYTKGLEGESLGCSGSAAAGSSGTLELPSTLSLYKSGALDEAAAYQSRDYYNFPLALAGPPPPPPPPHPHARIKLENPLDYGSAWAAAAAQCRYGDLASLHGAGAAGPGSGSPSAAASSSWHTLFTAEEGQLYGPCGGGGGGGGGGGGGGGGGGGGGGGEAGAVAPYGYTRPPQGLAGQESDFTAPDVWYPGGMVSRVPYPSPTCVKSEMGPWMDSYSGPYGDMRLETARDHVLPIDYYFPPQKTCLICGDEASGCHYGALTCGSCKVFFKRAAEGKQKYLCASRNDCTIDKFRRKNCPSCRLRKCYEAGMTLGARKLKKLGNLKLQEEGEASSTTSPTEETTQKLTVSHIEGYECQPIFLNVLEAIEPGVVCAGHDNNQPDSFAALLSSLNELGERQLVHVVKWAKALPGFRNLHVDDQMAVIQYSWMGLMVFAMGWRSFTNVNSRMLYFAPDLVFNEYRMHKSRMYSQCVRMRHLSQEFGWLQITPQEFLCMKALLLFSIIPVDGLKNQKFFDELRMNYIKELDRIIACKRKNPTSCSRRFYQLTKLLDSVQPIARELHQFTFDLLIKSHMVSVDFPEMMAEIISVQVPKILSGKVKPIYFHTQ
# In short: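 Steps: seed MDA-kb2 cells, incubate 5 hr at 37C; pin-transfer compounds in DMSO; add R1881 to 0.5 nM final; incubate 16 hr; add ONE-Glo, wait 30 min at room temperature; read luminescence.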
# [17] = target: Androgen receptor (Homo sapiens) (UniProt P10275); assay: qHTS assay to identify small molecule agonists of the androgen receptor (AR) signaling pathway in the presence of an antagonist (AID 1259381; calls by dose curve; further: nearly all actives have a fitted effect of over 15% in size; further: potency means the concentration at half of the fitted maximal effect)
# In short: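 Cells are MDA-kb2 (human breast carcinoma, MMTV-luc, AR/GR responsive). Nilutamide is present at 3.0uM final throughout; compounds are added at 15 concentrations and incubated 16hr at 37C before ONE-Glo luminescence detection.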
# [18] = qHTS assay to identify small molecule phospholipidosis (PLD) inducers (AID 1259344; active means well fitted curve in the direction sought with a large enough effect; an effect the other way counts as inactive or inconclusive)
# In short: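 Fluorescent phospholipid staining (LipidTOX Red) measured by automated microscopy in fixed HepG2 cells after 24 h treatment; nuclei counterstained with Hoechst 33342; amiodarone as reference inducer.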
# [19] = qHTS assay to identify small molecule HDAC inhibitors - cell viability counter screen (AID 1259365); further: series mostly up to about 92 µM; nearly all actives have a fitted effect of over 50% in size
# In short: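 Wild-type HCT-116 cells were seeded at 1,500 per well, incubated overnight at 37 C, then exposed to compounds in DMSO for 2hr. Viability was read by CellTiter-Glo luminescence after 30min at room temperature.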
compound,measurement,setting,value
NC1CCCCC1,Potency,[1],inactive
same,Potency,[2],inactive
same,Potency,[3],inactive
same,Potency,[4],inactive
same,outcome,[5],inactive
same,Potency,[6],inactive
same,Potency,[7],2.75 µM (active) and inactive
same,Potency,[8],inactive
same,Potency,[9],inactive
same,Potency,[10],inactive
same,Potency,[11],inactive
same,Potency,[12],1.09 µM (active) and inactive
same,Potency,[13],inactive
same,Potency,[14],inactive
same,Potency,[15],inactive
Nc1ccc2c(c1)CN1C(=O)c3ccccc3C1=N2,"activity, negative = inhibition",[16],57.2% [at 19 µM] (inactive)
same,Potency,[2],3.26 µM (active)
same,Potency,[3],0.326 µM (active)
same,"activity change, negative = inhibition",[6],-44.1% [at 19 µM] (inactive)
same,Potency,[10],5.8 µM (active)
same,Potency,[17],0.231 µM (active)
same,Potency,[12],92 nM (active)
same,cAMP activity change,[13],"-1.34% [at 18.9 µM, stronger effect = higher value] (inactive)"
CCN(Cc1c(F)cccc1Cl)c1c([N+](=O)[O-])cc(C(F)(F)F)cc1[N+](=O)[O-],Potency,[1],inactive
same,Potency,[3],inactive
same,Potency,[4],inactive
same,outcome,[5],inactive
same,Potency,[6],inactive
same,Potency,[9],inactive
same,Potency,[10],30.6 µM (active)
same,Potency,[12],inactive
same,Potency,[15],inactive
C1CCC(C(CC2CCCCN2)C2CCCCC2)CC1 (configuration not stated),Potency,[1],26.6 µM (active)
same,Potency,[18],inactive
same,Potency,[3],inactive
same,Potency,[4],13.3 µM (active)
same,outcome,[5],inactive
same,Potency,[7],inactive
same,Potency,[8],18.8 µM (active)
same,Potency,[9],29.8 µM (active)
same,Potency,[10],23.7 µM (active)
same,Potency,[17],inactive
same,Potency,[11],18.8 µM (active)
same,Potency,[12],inactive
same,Potency,[13],inactive
same,Potency,[14],33.5 µM (active)
same,Potency,[15],inactive
COc1ccc(OC(F)(F)F)cc1CN[C@H]1CCCN[C@H]1c1ccccc1,Potency,[1],48.6 µM (active)
same,Potency,[3],inactive
same,Potency,[19],inactive
same,Potency,[4],48.6 µM (active)
same,outcome,[5],inactive
same,Potency,[6],10.9 µM (active)
same,Potency,[9],48.6 µM (active)
same,Potency,[10],34.4 µM (active)
same,Potency,[11],30.6 µM (active)
same,Potency,[12],inactive
same,Potency,[13],inactive
same,Potency,[15],inactive
OC[C@H]1O[C@H](O[C@]2(CCl)O[C@H](CCl)[C@@H](O)[C@@H]2O)[C@H](O)[C@@H](O)[C@H]1Cl,Potency,[1],inactive
same,Potency,[3],inactive
same,Potency,[4],inactive
same,outcome,[5],inactive
same,Potency,[6],inactive
same,Potency,[7],inactive
same,Potency,[8],inactive
same,Potency,[9],inactive
same,Potency,[10],inactive
same,Potency,[13],inactive
same,Potency,[14],inactive
same,Potency,[15],inactive
Cc1cc(C)nc(NS(=O)(=O)c2ccc(N)cc2)n1,Potency,[1],inactive
same,Potency,[18],inactive
same,Potency,[3],inactive
same,Potency,[4],inactive
same,outcome,[5],inactive
same,Potency,[6],inactive
same,Potency,[9],inactive
same,Potency,[10],inactive
same,Potency,[13],inactive
same,Potency,[14],inactive
same,Potency,[15],inactive
